# According to PubChem BioAssay AID743433 (Vanderbilt Specialized Chemistry Center, 2014):
# Biological target: Metabotropic glutamate receptor 2 (Homo sapiens) (UniProt Q14416)
# Assay: mGlu2 agonist response modulation at 10 µM, profiling panel, selectivity assay for mGlu8/mGlu7 PAM project, cell-based, GIRK thallium flux, agonist curve fold shift (AID 743433)
# Settings: mGlu2/GIRK cells, agonist CRC shift, agonist EC50 fold shift
# Metabotropic glutamate receptor 2 (Homo sapiens), sequence (Q14416 whole entry, looked up): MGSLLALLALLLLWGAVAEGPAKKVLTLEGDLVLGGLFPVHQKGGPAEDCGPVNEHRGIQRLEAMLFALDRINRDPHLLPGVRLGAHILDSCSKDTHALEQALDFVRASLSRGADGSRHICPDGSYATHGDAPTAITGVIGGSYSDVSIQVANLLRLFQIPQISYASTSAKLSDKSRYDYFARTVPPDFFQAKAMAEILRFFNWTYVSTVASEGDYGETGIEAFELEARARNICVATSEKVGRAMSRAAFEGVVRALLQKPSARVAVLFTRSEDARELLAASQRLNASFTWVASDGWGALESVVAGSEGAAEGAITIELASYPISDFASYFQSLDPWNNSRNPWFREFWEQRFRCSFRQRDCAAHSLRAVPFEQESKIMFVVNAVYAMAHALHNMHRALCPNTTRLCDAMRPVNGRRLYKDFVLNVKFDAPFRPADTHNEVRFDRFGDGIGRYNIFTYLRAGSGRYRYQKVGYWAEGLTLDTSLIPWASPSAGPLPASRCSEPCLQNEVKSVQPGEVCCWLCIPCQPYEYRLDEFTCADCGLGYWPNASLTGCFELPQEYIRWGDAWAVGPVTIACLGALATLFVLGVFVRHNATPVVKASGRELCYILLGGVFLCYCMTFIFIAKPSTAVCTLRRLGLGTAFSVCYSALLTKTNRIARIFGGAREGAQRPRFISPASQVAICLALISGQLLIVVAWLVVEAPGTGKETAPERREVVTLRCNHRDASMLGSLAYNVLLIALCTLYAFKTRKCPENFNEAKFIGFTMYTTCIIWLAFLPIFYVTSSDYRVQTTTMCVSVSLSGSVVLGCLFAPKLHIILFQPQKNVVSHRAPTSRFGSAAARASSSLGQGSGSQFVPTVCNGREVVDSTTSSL
compound,measurement,value
COC(=O)c1ccc(-n2c(C)cc(C(=O)CSc3ccc(NC(C)=O)cc3)c2C)cc1,fold shift,1
